# Reference: PMC7819943, “Rice protein-binding microarrays: a tool to detect cis-acting elements near promoter regions in rice”
# The full ranking holds about 35,000 sequences; the median of “fluorescence intensity (a.u.)” is about 10,000, and the highest 2% start at about 52,000. The sample holds the highest values, similar sequences and a random draw of the others, so the mix is not that of the screen.
# Target: T1, OsWOX13 (Oryza sativa, UniProt Q5QMM3 1-267)
# T1 sequence: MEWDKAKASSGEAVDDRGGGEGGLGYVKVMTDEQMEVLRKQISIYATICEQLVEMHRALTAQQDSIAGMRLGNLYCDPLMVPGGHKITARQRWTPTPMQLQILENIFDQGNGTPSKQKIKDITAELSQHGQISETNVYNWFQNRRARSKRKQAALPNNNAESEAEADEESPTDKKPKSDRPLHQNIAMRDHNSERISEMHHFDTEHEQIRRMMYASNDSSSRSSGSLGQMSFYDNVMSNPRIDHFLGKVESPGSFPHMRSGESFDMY
# Experiment: protein-binding microarray (RPBM); PBS, 2% BSA, 51.3 ng/ul salmon testes DNA, 50 uM zinc acetate, 200 nM TF, 25 C, 1 h; high values mean tight binding
# Settings: protein: recombinant; tags: N-terminal polyhistidine and DsRed monomer fusion (pET32a); label: CyDye5-dUTP incorporated in the synthesized complementary strand; 3' TTTTT single-stranded linker to array surface; dsDNA, one strand shown
# Procedure, shortened: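 Binding signal is defined as the fluorescence intensity of each feature in arbitrary units, read on an Axon 4000B scanner. Transcription factors with N-terminal polyhistidine and DsRed fusions came from E. coli BL21-CodonPlus and were purified on Ni–NTA. They were incubated at 200 nM for 1 h at 25 °C on a custom Agilent array that had been made double-stranded with Cy5-dUTP, with 50 µM zinc acetate present, and the array was washed.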
row,Sequence,binding signal
1,CATCAATCATGATTGAAGATGATTCAAGGTTGAGAGGACCCGGAGTCACCTAGTGCAG,53900 fluorescence intensity (a.u.)
2,CTTAATTTGGCACTGCCCAAGAAAATTTTGACAAGTACTTCGGAGTCACCTAGTGCAG,9440 fluorescence intensity (a.u.)
3,TTTAATCTTTAATATTGATTTTGCCACCAACTAAAACGGCCGGAGTCACCTAGTGCAG,4660 fluorescence intensity (a.u.)
4,TCATATAATTGGATTTATAATTAATCACCAATACCAAACTCGGAGTCACCTAGTGCAG,35300 fluorescence intensity (a.u.)
5,CCTGACATCTCTCAATCGGACGGTGGATACCACCTCACCGCGGAGTCACCTAGTGCAG,3620 fluorescence intensity (a.u.)
6,TCTGATTAATTTGACGGCCACAAAATACTTAGTTTGGCAACGGAGTCACCTAGTGCAG,65000 fluorescence intensity (a.u.)
7,TTCAATTTGATTTTGATTTTAGGTGAATCTATAGATATCACGGAGTCACCTAGTGCAG,9990 fluorescence intensity (a.u.)
8,TTTGCTAATGACAAATTAATTAGGCTTAATAAATTCGTCTCGGAGTCACCTAGTGCAG,41500 fluorescence intensity (a.u.)
9,AAGCTATTAGATTGGCTATAGATGAATTGAAGTTAGTAGTCGGAGTCACCTAGTGCAG,26100 fluorescence intensity (a.u.)
10,TGCCCCAATGATTTTGTACCACAGACCAGCTCAAGTTGCCCGGAGTCACCTAGTGCAG,4400 fluorescence intensity (a.u.)
11,ATGTGCTAATGATGGATTAATTACGCTTAATAAATTCGTCCGGAGTCACCTAGTGCAG,28000 fluorescence intensity (a.u.)
12,TTAATTAATTGCTAATTACACTAATTAATTTATTGATAGCCGGAGTCACCTAGTGCAG,65200 fluorescence intensity (a.u.)
13,GAGCTATTGATTGATTGATTGCTGATCGCTTCCAGTTCCACGGAGTCACCTAGTGCAG,54700 fluorescence intensity (a.u.)
14,TATCTCTAATTTAGTTAATTTAACTTGTTGATCGATCGCTCGGAGTCACCTAGTGCAG,21700 fluorescence intensity (a.u.)
15,GTTGAAGGATCTGGATGATTAGACGAGCGATGGATCAGGTCGGAGTCACCTAGTGCAG,3720 fluorescence intensity (a.u.)
16,TCCACAATTTGCTAATCATATTTCTGTTGATAATGATAATCGGAGTCACCTAGTGCAG,7820 fluorescence intensity (a.u.)
17,TCTTCACATGAATGATGAAATTGCTAGTAGCATGTCTTCACGGAGTCACCTAGTGCAG,3410 fluorescence intensity (a.u.)
18,TAACAAACTATTCCTAATTAATAGATAAACTGCCATGCCGCGGAGTCACCTAGTGCAG,8390 fluorescence intensity (a.u.)
19,TTGATAGTAAATCAAACATTAATAAAGGCCTGTTCACTTTCGGAGTCACCTAGTGCAG,8860 fluorescence intensity (a.u.)
20,TGGAATTTTGAGTGTGTGATTGCGTTATTACGTTGCAAGTCGGAGTCACCTAGTGCAG,3550 fluorescence intensity (a.u.)
21,ACATCATTGACATAATATGATTTAACAACAAACAATTTAGCGGAGTCACCTAGTGCAG,34800 fluorescence intensity (a.u.)
22,TATGAATTGACTATTATATTGGCTATGGATGATTTGTAGTCGGAGTCACCTAGTGCAG,30100 fluorescence intensity (a.u.)
23,TGGGTCATTTATTGATTATTGTATTATTGTTCCTTATATTCGGAGTCACCTAGTGCAG,10300 fluorescence intensity (a.u.)

row,Sequence,binding signal
1,CATAATTGGTAAATTTGCGGGTTCAATTCCTGCTGGATGCCGGAGTCACCTAGTGCAG,59500 fluorescence intensity (a.u.)
2,ACTAGCTAACTAAATTTGAAAGAGACTAGCTAGCTGCTTGCGGAGTCACCTAGTGCAG,6300 fluorescence intensity (a.u.)
3,ATAATTAGTACCTTATAATAAGTAGCACAATCTTCGTGTTCGGAGTCACCTAGTGCAG,7900 fluorescence intensity (a.u.)
4,ACTTAATTGGATAGATAAATTTAAGTTATATTTAATATGGCGGAGTCACCTAGTGCAG,64900 fluorescence intensity (a.u.)
5,CCATCGTAATTGATCGAAAACTGACAACATGTTAGGGTTGCGGAGTCACCTAGTGCAG,12700 fluorescence intensity (a.u.)
6,TGGTGGTGGCTGGCGGCGGGGAGGATGAGAACGAGAGAAGCGGAGTCACCTAGTGCAG,3920 fluorescence intensity (a.u.)
7,AGGAAAATGTGGTGAGTAATTAGGTTATAATTTATTGAGTCGGAGTCACCTAGTGCAG,4100 fluorescence intensity (a.u.)
8,CAGAAACTGAAATACCAATTGATTCTTCCAATTCCCTGAACGGAGTCACCTAGTGCAG,6740 fluorescence intensity (a.u.)
9,TTTATAATTAGTATCAAAACATCCGATATGATAGTTACTTCGGAGTCACCTAGTGCAG,17100 fluorescence intensity (a.u.)
10,AAGACGGTAATAGACTGTGCGAGTTGAACATGCAACTCTACGGAGTCACCTAGTGCAG,7360 fluorescence intensity (a.u.)
11,GAACAGGTAATTTAAAATTGATGGAGTTCATAGGATGTCACGGAGTCACCTAGTGCAG,24200 fluorescence intensity (a.u.)
12,ACTTTAATTAGTCGTGATCAATCAATCAATCTGAATCTGTCGGAGTCACCTAGTGCAG,65100 fluorescence intensity (a.u.)
13,AGTCACTTGATTTGCTTTATCATAGAGCTTGATGAGATCCCGGAGTCACCTAGTGCAG,24900 fluorescence intensity (a.u.)
14,AATAATTAAATTTGATATAATAAATTAATATGTGATATGTCGGAGTCACCTAGTGCAG,35700 fluorescence intensity (a.u.)
15,CACAGACACATTTGGTTAATTACATACCTTGTACACTTCACGGAGTCACCTAGTGCAG,6260 fluorescence intensity (a.u.)
16,ATAAATAAACTTATTTTGAGATAATGGTGTAATAGTGTAGCGGAGTCACCTAGTGCAG,5300 fluorescence intensity (a.u.)
17,CATGATTAATCAAGTTAATTATTATACACTAAATATTGGACGGAGTCACCTAGTGCAG,59600 fluorescence intensity (a.u.)
18,ATCAATCACTACTGCATATTACTATAATCTCCTCTATACTCGGAGTCACCTAGTGCAG,5200 fluorescence intensity (a.u.)
19,ATTTGATTGACGAGGTATAGTAAAATGCGTCAACTTATGTCGGAGTCACCTAGTGCAG,63200 fluorescence intensity (a.u.)
20,AAAAGCAGGTTTACTTACGCCTCATGTTCTCACACTAATTCGGAGTCACCTAGTGCAG,24400 fluorescence intensity (a.u.)
21,TCGTATTTATGGCTAATTATTATTTCAGTGGTAGACGATTCGGAGTCACCTAGTGCAG,6670 fluorescence intensity (a.u.)
22,ACATTCATATTGATGTTAATGATTCTAGACATATATATCTCGGAGTCACCTAGTGCAG,4710 fluorescence intensity (a.u.)
23,CCTGACAGGTCATCTCCTGATTGAAACCAAAATGTTGGATCGGAGTCACCTAGTGCAG,60700 fluorescence intensity (a.u.)
